Experimental data published in PubChem BioAssay.
Activity calls are given as the source filed them. Unless noted, no rule for the calls is given here.

Experiments:
[1] = compound effects on lung adenocarcinoma cell viability – A549, calcein-AM fluorescence, 48 h, basal, profiling panel (AID 1162); details: higher = more signal; also: test concentration not given here
[2] = compound effects on differentiated 3T3-L1 adipocyte viability – cell-based, 3T3-L1 adipocytes, calcein-AM fluorescence, 48 h, basal, profiling panel (AID 1163); details: 3T3-L1 adipocytes viability, higher = more signal; also: test concentration not given here
[3] = compound effects on hepatocellular carcinoma cell viability – HepG2, calcein-AM fluorescence, 48 h, basal, profiling panel (AID 1164); details: higher = more signal; also: test concentration not given here
[4] = compound effects on multiple myeloma cell viability – MM1S, calcein-AM fluorescence, 48 h, basal, profiling panel (AID 1165); details: higher = more signal;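 also: viability of MM1S multiple myeloma cells under basal unstimulated conditions; test concentration not given here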
[5] = calcein-AM signal in unstimulated myeloma cells – cell-based, calcein-AM fluorescence, 48 h, PK04 Diversity Set, profiling panel (AID 1166); details: RPMI8226 myeloma viability, higher = more signal;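 also: cells grown under basal conditions without added stimulus; test concentration not given here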
[6] = JC-1 mitochondrial signal, unstimulated HepG2 cells – cell-based, JC-1 fluorescence, 24 h, 100 nL compound, profiling panel (AID 1167); details: HepG2 mitochondrial potential, higher = more signal; also: test concentration not given here
[7] = JC-1 mitochondrial signal, unstimulated adipocytes – cell-based, JC-1 fluorescence, 3T3-L1 adipocytes, 24 h, 100 nL compound, profiling panel (AID 1168); details: JC-1 mitochondrial fluorescence, higher = more signal, called active from +8 up or from −8 down; also: test concentration not given here
[8] = JC-1 mitochondrial signal, unstimulated myeloma cells – cell-based, JC-1 fluorescence, RPMI8226, 24 h, 100 nL compound, profiling panel (AID 1169); details: JC-1 mitochondrial potential fluorescence, higher = more signal; also: test concentration not given here
[9] = JC-1 mitochondrial signal, unstimulated MM1S myeloma – cell-based, JC-1 fluorescence, 24 h, 100 nL compound, profiling panel (AID 1170); details: MM1S mitochondrial potential, higher = more signal; also: test concentration not given here
[10] = resazurin metabolic signal in A549 cells – cell-based, resazurin fluorescence, 24 h, PK04 Diversity Set, profiling panel (AID 1171); details: A549 viability, higher = more signal, called active from +8 up or from −8 down; also: test concentration not given here
[11] = resazurin metabolic signal in HepG2 cells – cell-based, resazurin fluorescence, 24 h, PK04 Diversity Set, profiling panel (AID 1172); details: HepG2 viability, higher = more signal; also: test concentration not given here
[12] = budding yeast growth changes without added modifier – OD600, strain BY4716, 24 h, basal condition, primary screen (AID 1173); details: S. cerevisiae BY4716 growth, OD600, 24 h; higher = more signal, called active from +8 up or from −8 down
[13] = viability profiling in MM1S myeloma cells – cell-based, resazurin fluorescence, basal, 24 h, PK04 Diversity Set, profiling panel (AID 1174); details: higher = more signal, called active from +8 up or from −8 down; also: test concentration not given here
[14] = target: Dihydroorotate dehydrogenase (quinone), mitochondrial (Plasmodium falciparum (isolate 3D7)) (UniProt Q08210); assay: inhibition of P. falciparum DHODH – biochemical, C-terminal His tag, absorbance 600 nm, primary screen (AID 1175); details: PfDHODH enzyme, DCIP absorbance 600 nm; higher = more signal, called active from +8 up or from −8 down;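 also: recombinant parasite enzyme with a five histidine tag at its C terminus; test concentration not given here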
Dihydroorotate dehydrogenase (quinone), mitochondrial (Plasmodium falciparum (isolate 3D7)), sequence (Q08210 whole entry, looked up): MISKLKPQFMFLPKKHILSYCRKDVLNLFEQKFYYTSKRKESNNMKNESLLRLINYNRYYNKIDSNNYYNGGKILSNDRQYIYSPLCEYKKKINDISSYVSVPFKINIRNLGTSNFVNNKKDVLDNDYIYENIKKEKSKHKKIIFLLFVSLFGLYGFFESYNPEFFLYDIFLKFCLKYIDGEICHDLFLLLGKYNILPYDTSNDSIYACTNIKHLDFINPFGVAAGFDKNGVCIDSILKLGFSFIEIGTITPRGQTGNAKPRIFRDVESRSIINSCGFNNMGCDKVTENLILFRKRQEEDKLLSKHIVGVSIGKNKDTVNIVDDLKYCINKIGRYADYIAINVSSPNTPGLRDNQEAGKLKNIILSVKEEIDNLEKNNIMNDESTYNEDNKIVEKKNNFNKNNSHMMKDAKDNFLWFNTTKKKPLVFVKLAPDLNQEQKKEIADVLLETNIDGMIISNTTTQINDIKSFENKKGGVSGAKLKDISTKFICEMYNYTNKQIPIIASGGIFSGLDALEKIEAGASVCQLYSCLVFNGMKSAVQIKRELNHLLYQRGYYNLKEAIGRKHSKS

[15] = inhibition of PAO1 biofilm formation – strain PAO1, LB-PBS medium, absorbance 600 nm, primary screen (AID 1176); also: test concentration not given here; details: P. aeruginosa PAO1 growth/biofilm, A600, 12 h; higher = more signal
[16] = growth modulation of vineyard yeast isolate – strain RM11-1a, OD600, basal, 24 h, primary screen (AID 1177);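 also: cultures grown under basal conditions with no added stressor; test concentration not given here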; details: S. cerevisiae RM11-1a growth, OD600, 24 h; higher = more signal, called active from +8 up or from −8 down
[17] = growth of efflux-deficient E. coli DRC39 – strain DRC39, OD650, 24 h, E. coli filamentation inducers, primary screen (AID 1178);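 also: growth measured as culture turbidity by optical density at 650 nm; test concentration not given here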; details: E. coli DRC39 acrAB, higher = more signal, called active from +8 up or from −8 down
[18] = growth of efflux-deficient E. coli DRC39 – strain DRC39, OD650, 48 h, E. coli filamentation inducers, primary screen (AID 1179);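 also: screen aims at cell division blockers that make cells filament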; details: E. coli DRC39 delta-acrAB growth, higher = more signal, called active from +8 up or from −8 down
[19] = viability profiling in RPMI8226 myeloma cells – cell-based, resazurin fluorescence, basal, 24 h, PK04 Diversity Set, profiling panel (AID 1180); details: higher = more signal;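 also: RPMI8826 multiple myeloma cell line at 5000 cells per well; test concentration not given here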
[20] = target: E3 ubiquitin-protein ligase XIAP (Homo sapiens) (UniProt P98170); assay: small molecules binding XIAP protein – biophysical, small-molecule microarray, fluorescence 635 nm, primary screen (AID 1181); details: higher = more signal;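 also: score merges 667 nm emission and signal to noise over triplicate slides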
E3 ubiquitin-protein ligase XIAP (Homo sapiens), sequence (P98170 whole entry, looked up): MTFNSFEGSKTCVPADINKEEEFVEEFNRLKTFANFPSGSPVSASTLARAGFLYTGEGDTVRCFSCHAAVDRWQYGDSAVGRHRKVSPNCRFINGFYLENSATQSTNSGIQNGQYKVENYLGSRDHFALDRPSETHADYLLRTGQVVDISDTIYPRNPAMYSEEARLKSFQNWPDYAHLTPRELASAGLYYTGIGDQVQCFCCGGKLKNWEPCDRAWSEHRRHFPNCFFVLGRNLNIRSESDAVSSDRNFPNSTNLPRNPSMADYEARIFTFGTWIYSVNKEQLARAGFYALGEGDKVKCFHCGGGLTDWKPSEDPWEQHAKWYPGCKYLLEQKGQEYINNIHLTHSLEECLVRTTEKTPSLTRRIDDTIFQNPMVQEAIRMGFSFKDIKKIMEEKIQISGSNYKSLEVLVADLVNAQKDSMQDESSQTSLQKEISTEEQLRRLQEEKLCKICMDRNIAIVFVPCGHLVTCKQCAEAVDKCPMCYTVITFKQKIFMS

| SMILES | z-score [1] | z-score [2] | z-score [3] | z-score [4] | z-score [5] | z-score [6] | z-score [7] | z-score [8] | z-score [9] | z-score [10] | z-score [11] | z-score [12] | z-score [13] | composite z-score [14] | z-score [15] | z-score [16] | z-score [17] | z-score [18] | z-score [19] | composite z-score [20] |
| --- | --- | --- | --- | --- | --- | --- | --- | --- | --- | --- | --- | --- | --- | --- | --- | --- | --- | --- | --- | --- |
| COC(=O)[C@@H]1N=C(c2ccc(OCCCO)cc2)O[C@@H]1C | 0.0963 | -0.317 | 0.958 | 0.916 | -0.086 | 0.5 | 0.797 (inactive) | -0.155 | -1 | -0.155 (inactive) | 0.38 | 0.0443 (inactive) | -0.341 (inactive) | -0.403 (inactive) | -0.689 (inactive) | 0.895 (inactive) | 0.52 (inactive) | 1.13 (inactive) | 0.945 | 0.105 |
| Cc1ccc(NN2C(C(O)c3c(F)cccc3Cl)C=CC3C(=O)N(C4CCCCC4)C(=O)C32)cc1 (stereo not given) | 0.57 | -0.617 | 0.934 | 0.949 | 0.451 | -0.511 | 0.165 (inactive) | 0.0377 | -1.04 | 0.693 (inactive) | 0.703 | -0.074 (inactive) | 0.0812 (inactive) | -1.12 (inactive) | 1.47 (inactive) | -0.717 (inactive) | -0.452 (inactive) | 0.432 (inactive) | 0.262 | 0.122 |
| C=C[C@H](C)[C@H](OC(=O)Nc1ccc(SC)cc1)c1ccc(OCCO)cc1 | 0.0889 | 0.954 | -0.47 | -0.889 | -2.41 | -2.67 | 0.508 (inactive) | -0.781 | -0.72 | -1.48 (inactive) | -0.551 | -2.49 (inactive) | -0.547 (inactive) | -0.985 (inactive) | 1.15 (inactive) | 0.116 (inactive) | -0.576 (inactive) | -0.435 (inactive) | -0.274 | 0.133 |
| CCCC#C[Si](O[C@H](CC)c1cn([C@H](C)c2ccccc2)nn1)(C(C)C)C(C)C | 1.18 | -0.374 | 0.9 | -1.32 | -1.74 | 0.621 | 0.698 (inactive) | -0.0539 | -0.0359 | 0.61 (inactive) | 0.186 | -12.9 (active) | -0.098 (inactive) | 0.738 (inactive) | -0.677 (inactive) | 0.75 (inactive) | 1.4 (inactive) | 1.06 (inactive) | 1.29 | 0.274 |
| COC(=O)c1c(CC[C@@H](CO)NC(=O)N2CCC[C@H]2Cn2cc(C3(O)CCCCC3)nn2)oc(C(C)=O)c1C(=O)OC | -0.615 | 0.209 | -0.513 | 0.205 | 0.577 | 0.223 | -0.629 (inactive) | -0.667 | -0.38 | -0.168 (inactive) | -0.089 | -0.212 (inactive) | -0.66 (inactive) | -0.0366 (inactive) | -0.546 (inactive) | -0.37 (inactive) | 0.294 (inactive) | -0.0642 (inactive) | -0.302 | -0.0448 |
| CC(=O)N1CC2(CC2)CC1c1ccccc1 (stereo not given) | -1.64 | 0.334 | -1.34 | -0.386 | -1.14 | -1.15 | -1.86 (inactive) | 0.0805 | 0.359 | -0.714 (inactive) | -0.603 | 1.12 (inactive) | -1.89 (inactive) | -0.448 (inactive) | 0.535 (inactive) | 0.0303 (inactive) | -0.88 (inactive) | -0.206 (inactive) | -1.36 | 0.0116 |
| Cc1ccc(S[C@]2(C(=O)NCc3ccccc3)CC(=O)N(C3CCCCC3)[C@@H]2c2ccc(CO)cc2I)cc1 | -0.0709 | 0.183 | 0.398 | -1.93 | -3.39 | 0.521 | 0.97 (inactive) | -0.464 | -1.62 | -0.99 (inactive) | -0.636 | -0.799 (inactive) | -1.82 (inactive) | -0.11 (inactive) | 0.82 (inactive) | -0.505 (inactive) | 0.509 (inactive) | 0.323 (inactive) | -2.24 | -0.0095 |
| CC(C)[Si](C#CCCCC#N)(O[C@H](c1ccccc1)c1cn(Cc2ccccc2)nn1)C(C)C | 0.059 | -0.454 | -0.213 | 0.444 | -0.34 | 0.604 | 0.0406 (inactive) | 0.993 | -1.31 | -0.235 (inactive) | -0.538 | -6.51 (inactive) | 0.118 (inactive) | -0.0054 (inactive) | 0.584 (inactive) | -0.431 (inactive) | -0.25 (inactive) | 0.0331 (inactive) | 0.424 | -0.0025 |
| C=CCC(OC(C)=O)[C@@H]1[C@@H](N(Cc2cccc3ccccc23)C(=O)Cc2ccc(OC)cc2)c2cc(OCCCO)ccc2N1C(=O)c1ccc(-c2ccccc2)cc1 (stereo not given in full) | -0.433 | 1.12 | 0.256 | -0.47 | 0.0509 | 2.36 | 0.286 (inactive) | 0.0206 | 0.621 | 0.48 (inactive) | -0.433 | 0.376 (inactive) | 0.551 (inactive) | -0.547 (inactive) | -0.121 (inactive) | -0.352 (inactive) | 0.144 (inactive) | -0.165 (inactive) | 0.0598 | -0.224 |
